Compound activity (PubChem)
This is a sample that favours compounds with a hit; in the whole collection about 5.8% have one here.
TSHR ag: agonists of human thyroid stimulating hormone receptor; P16473; HEK293-CNG-TSHR cells (CNG channel as cAMP sensor), membrane potential dye, cAMP; Potency, µM (doses to about 57.1 µM), for the others: at the top dose activation, usual class: activators; 73,000 compounds, 0.48% hits; active = well fitted activation curve with a large enough effect in the main read-out, with a control signal flat, not every such curve was filed as active; inconclusive = small, poorly fitted or top-dose-only effect, or a change in a side signal; inactive = no such curve, though single readings can be large or run the other way; % of control where 0% means no effect;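 note: the control signal comes from parental cells without the receptor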
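cAMP rise detected as CNG-channel membrane depolarization by fluorescent dye (emission 590 nm), 30 min after compound, following 60 min dye loading containing 100 uM RO 20-1724 at room temperature. Cells: TSHR/CNG HEK 293, with parental CNG HEK 293 as control.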
GBA mod: alters purified human glucocerebrosidase activity; purified enzyme, resorufin glucoside fluorescence (screen aimed at inhibitors), 20 min; Potency, µM; 48,000 compounds, 1.1% hits; in the data active = potency below about 15 µM; inconclusive = mostly about 16 µM to 33 µM;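 note: the screen sought inhibitors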
Target sequence (P04062 whole entry, looked up): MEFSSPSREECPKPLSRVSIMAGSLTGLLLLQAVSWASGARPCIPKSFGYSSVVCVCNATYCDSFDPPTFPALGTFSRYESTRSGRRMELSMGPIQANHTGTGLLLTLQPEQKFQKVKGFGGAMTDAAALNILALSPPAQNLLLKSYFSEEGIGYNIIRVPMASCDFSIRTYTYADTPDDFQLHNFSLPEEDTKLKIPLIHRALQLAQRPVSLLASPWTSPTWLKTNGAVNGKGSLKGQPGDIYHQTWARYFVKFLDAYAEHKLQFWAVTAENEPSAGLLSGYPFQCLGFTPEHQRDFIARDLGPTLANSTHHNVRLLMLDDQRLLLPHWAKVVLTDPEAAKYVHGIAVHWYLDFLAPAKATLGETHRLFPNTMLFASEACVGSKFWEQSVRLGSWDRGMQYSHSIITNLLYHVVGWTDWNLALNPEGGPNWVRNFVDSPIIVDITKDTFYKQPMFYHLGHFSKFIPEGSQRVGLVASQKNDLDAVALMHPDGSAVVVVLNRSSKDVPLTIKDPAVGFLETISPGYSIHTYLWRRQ
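Wild-type enzyme at 0.2 nM final in 50mM citric acid/KH2PO4, 10mM sodium taurocholate, 0.01% tween-20, pH 5.9, with resorufin beta-D-glucopyranoside at 30 uM final. Compounds titrated, 20 min at RT, red fluorescence read; AC50 from titration.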
HEK293 cAMP cs: parental HEK293 cAMP activation (counter-screen); 73,000 compounds, 2.5% hits; parental HEK293 CNG cAMP sensor, membrane potential fluorescence; Potency, µM (highest dose often 57.1 µM), inactives show at the highest dose activation, usual class: activators; AID 938; note: % of control where 0% means no effect; nearly all actives have a fitted effect of over 55% in size
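Parental HEK 293 cells stably expressing a cAMP-gated CNG channel were loaded with membrane potential dye containing 100 uM RO 20-1724 for 60 min. Compound added for 30 min; depolarization read as fluorescence intensity at 590 nm.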
Luciferase inh: blocks Photinus pyralis firefly luciferase activity. P08659. purified firefly luciferase, luminescence, 8 min. Potency, µM (series often up to 57.1 µM), for inactives: at the top dose activity change, negative = inhibition, usual class: inhibitors. 72,000 compounds, 2.2% hits; note: % is set by controls: 0 for no effect and ±100 for the full control effect; nearly all actives have a fitted effect of over 40% in size
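Firefly luciferase (PKLight detection mix) with 10 uM ATP in pH 7.2 imidazole buffer (KCl, MgCl2, Tween 20, BSA). Compounds tested across a concentration series (qHTS). Luminescence read after 8 min at ambient temperature.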
Bst PK mod: pyruvate kinase (B. stearothermophilus) modulation. 51,000 compounds, 1.2% hits. purified pyruvate kinase, luminescence ATP production; ribose 5-phosphate activator present at AC10. Potency, µM; in the data active = potency below about 11 µM; inconclusive = mostly about 12 µM to 25 µM;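 the screen sought inhibitors and activators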;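 note: scaled between full activation by ribose 5 phosphate and full inhibition by luteolin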
* hit, by the source's call; i = inactive; ? = inconclusive; . = not tested or not shown; [ ] = another dose, or the depositor's remark. Unless noted, calls come from the whole dose curve; as a rule, active = well fitted curve in the direction sought with a large enough effect; inconclusive = small, poorly fitted or top-dose-only effect, or another doubt; inactive = no such curve, though single readings can be large; an effect the other way counts as inactive or inconclusive. Potency is the fitted concentration of half-maximal effect.

SMILES	TSHR ag	GBA mod	HEK293 cAMP cs	Luciferase inh	Bst PK mod
COCC(=O)N1CCC2(CCCN(c3ccc(-c4ccccc4)cc3)C2)CC1	-7%	.	7%	0%[11.4 µM]	.
COc1ccc2c(c1OC)C(=O)N1c3ccccc3SC21 (stereo not given)	.	.	.	5µM*	i
COC(=O)CC(=O)CSc1nc2c(cc1C#N)CCCCC2	-3%	>77	0%	13µM*	i
CN(C)C(=O)Cn1c(SCC(=O)NC2CCCCC2)nc2ccccc21	0%	>77	20%	-1%	>57
CC(C)(C)n1cnc2cc(NS(=O)(=O)c3ccc(Br)cc3)ccc21	.	.	.	0%[25.5 µM]	2.5*
Cc1c2c(nc3c(C)cccc13)OC(C)C2 (stereo not given)	?	>77	25µM*	-5%	>57
COc1ccccc1C(=O)NCCn1cc(SCC(=O)Nc2nnc(C)s2)c2ccccc21	8%	6.2*	11%	3%	>57
COc1ccc(-c2nc3cnc(N4CCNCC4)nc3n(-c3ccc(OC)cc3)c2=O)cc1	-5%	.	6%	0%[11.4 µM]	.
O=C(CCN1Cc2ccccc2C1)c1ccc2c(c1)OCCO2	15%	.	10%	0%	>57
CCOC(=O)c1ccc(NC(=O)CSc2nc3c(c(=O)n2C)SC(C)C3)cc1 (stereo not given)	?	.	20µM*	4%	.
Cc1ccc(-n2ncc(C#N)c2/N=C/N2CCN(C)CC2)cc1	-6%	>77	0%	-1%	>57
N#Cc1nc(-c2ccco2)oc1N1CCN(c2cccc(Cl)c2)CC1	?	.	20µM*	5%	>57
O=C(O)CC[C@@H](NC(=O)c1ccccc1C(=O)O)C(=O)O	4%	.	8%	-1%	.
O=C(NC1CCCCC1)C(c1ccco1)N(Cc1ccco1)C(=O)c1ccco1 (stereo not given)	?	>77	16µM*	1%	>57
Cc1nc(Nc2ccccc2)c2nc(-c3ccccc3)n(CCN3CCOCC3)c2n1	9%	.	28%	.	.
Cc1ccc(C)c(S(=O)(=O)N2CCC(c3nc4c(nnn4Cc4ccc(F)cc4)c(=O)[nH]3)CC2)c1	3%	7.1*	5%	1%	>57
O=C1CC[C@H](NC(=O)c2ccccc2)C(=O)N1	-6%[11.4 µM]	.	4%[11.4 µM]	1%[11.4 µM]	.
Cc1cccc(C)c1OCC(=O)Nc1cccc(-c2nnc(-c3ccccc3)o2)c1	.	.	.	0%[25.5 µM]	>26
CC(C)C[C@@H](CC(=O)N[C@@H](CCCN)CC(=O)N[C@@H]1CCNC[C@H]1C(=O)N[C@H](CC(=O)N[C@@H](CCC(=O)O)CC(=O)O)CC(C)C)NC(=O)[C@@H]1CCCC[C@H]1N	5%	.	9%	.	.
O=C(Nc1nc2ccccc2n1CCOc1ccccc1)c1ccco1	?	>77	25µM*	-7%	>57
CCOC(=O)c1cc(-c2ccncc2)nc2c1c(C)nn2-c1ccccn1	?	>77	?	4%	.
C[N+](C)(C)[C@H](Cc1c[nH]c(=S)[nH]1)C(=O)O	11%[11.4 µM]	.	5%[11.4 µM]	0%[11.4 µM]	.
COc1ccccc1NC(=O)c1ccccc1-c1nc(-c2ccccc2OC)no1	?	>77	25µM*	16µM*	.
COCC(=O)Nc1ccc(N(C)C)cc1	0%	>77	7%	-2%	>57
CCC(C)Sc1nc2c(c(=O)[nH]c(=O)n2C)n1CCc1ccccc1 (stereo not given)	?	>77	32µM*	1%	>57
SMILES	TSHR ag	GBA mod	HEK293 cAMP cs	Luciferase inh	Bst PK mod
FC(F)(F)c1cc(-c2ccco2)nc(-n2nc(C(F)(F)F)cc2C2CC2)n1	?	>77	?	1%	>57
C=C(CC(=O)O)C(=O)O (tested in a mixture with another compound)	-6%[11.4 µM]	.	-5%[11.4 µM]	0%[11.4 µM]	.
C[C@@H](C(=O)NCc1ccccc1)[C@@H]1C[C@@]1(C)[C@@H](NC(=O)OCc1ccccc1)c1ccccc1	6%	.	12%	.	.
CCOC(=O)N/N=C1/C[C@@H](O)[C@@H](O)[C@@H]2[C@@H]3C(=O)N(Cc4ccccc4)C(=O)[C@H]3CC[C@H]12	-3%[11.4 µM]	.	-5%[11.4 µM]	1%[11.4 µM]	.
O=C(Nc1cccc(-c2cn3ccccc3n2)c1)c1cnccn1	4%	.	6%	4µM*	.
O=C1C(Cl)=C(N2CCOCC2)C(=O)N1CCc1ccccc1	5%	>77	20%	-10%	>57
O=C(Nc1cccc(F)c1)N1CC2(CCN(C(=O)c3cc(C(F)(F)F)cc(C(F)(F)F)c3)CC2)C1	6%	.	16%	-4%[11.4 µM]	.
COc1ccc(Oc2ncc3nc(CCc4ccccc4)c(=O)n(C[C@H]4CCCO4)c3n2)cc1	?	.	10µM*	1%[11.4 µM]	.
COCCn1c(=O)c(-c2ccc(Cl)cc2)nc2cnc(OCc3ccccc3)nc21	0%	.	1%	1%[11.4 µM]	.
COc1ccccc1N1CCN(C(=O)CSc2nc(-c3ccccc3)cc(=O)[nH]2)CC1	19%	>77	16%	-1%	>57
Cc1nnc(NC(=O)C2CCN(c3nnnn3-c3ccccc3)CC2)s1	3%	8.7*	10%	1%	>57
CCCCOC(OCCCC)[C@H](O)CSc1ccc2ccccc2c1	-3%[11.4 µM]	.	9%[11.4 µM]	1%[11.4 µM]	.
Cc1cccc(-c2noc(CN(C(=O)CCc3ccccc3)C(C)C)n2)c1	?	>77	?	2%	>57
Cc1nn(-c2ccccn2)c2nc(-c3cccs3)cc(C(=O)N3CCOCC3)c12	3.2µM*	>77	15%	-43%	7.1*
CCOC(=O)Cn1c(CN2CCN(c3cccc(Cl)c3)CC2)nc2c1c(=O)[nH]c(=O)n2C	?	.	20µM*	-1%	.
COc1ccccc1-c1cc(C(F)(F)F)nc(S(=O)(=O)CCCC(=O)Nc2cc(C)on2)n1	21%	9.4*	5%	0%	>57
N[C@@H](CSC1(c2ccc(Cl)cc2)c2ccccc2-c2ccccc21)C(=O)O	11%[11.4 µM]	.	6%[11.4 µM]	3%[11.4 µM]	.
COCCn1c(=O)c(-c2cccc(C#N)c2)nc2cnc(N3CCN(C)CC3)nc21	-7%	.	-16%	1%[11.4 µM]	.
Cc1ccc(C)c(CSc2nnc(-c3cccnc3)n2N)c1	24%	4.2*	0%	-2%	>57
Cc1cc(N2CCOCC2)nc2ccc(NC(=O)CCC(=O)N3CCCCC3)cc12	3%	2.4*	-2%	?	>11
CC(=O)c1c(C)n(-c2ccccc2)c2ccc(O)cc12	8%	>77	9%	2%	>57
O=C1CC(Sc2nnnn2C2CCCCC2)C(=O)N1c1ccccc1 (stereo not given)	.	>77	15%	16µM*	.
C[N+]1(C)CCO[C@](O)(c2ccccc2)C1	1%[11.4 µM]	.	-4%[11.4 µM]	3%[11.4 µM]	.
